# Reference: PubChem BioAssay (NCATS)
# Several values for one entry are separate records, joined by “and”; a condition that tells them apart may be missing. Equal values may be shown once. Inconclusive results are not listed. Unmarked numbers belong to inactive results. Activity calls are given as the source filed them. Calls follow the shape of the dose curve; as a rule, active = well fitted inhibition curve with a large enough effect; inconclusive = small, poorly fitted or top-dose-only effect; inactive = flat fitted curve, though single readings scatter.
# Assays:
# [1] = tested on: KB-3-1; experiment: Cytotoxic Profiling of Annotated Libraries Using Quantitative High-Throughput Screening (AID 1296008); settings: Five cell lines viability, CellTiter-Glo ATP luminescence, 48-72 h; max response: active compounds read low
# Summary of the method: (§1)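 Cells exposed to compounds for 48 or 72 hr at 37 degrees Celsius. Viability read as ATP-coupled luminescence with CellTiter-Glo after 10 min at room temperature.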
# [2] = tested on: MCC-13; experiment: qHTS assay to identify novel small-molecules to repurpose for Merkel cell carcinoma treatment (AID 1296009); settings: MCC and control cell lines, CellTiter-Glo viability, 72 h; series mostly up to 46 µM
# Summary of the method: (§2)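 Dose-response viability screen; 72 hr exposure at 37 degree celsius; CellTiter-Glo added, 10 min room temperature, luminescence read; RLUs scaled between no-cell and DMSO wells.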
# [3] = tested on: MCC-26; experiment: as above; settings: MCC and control cell lines, CellTiter-Glo viability, 72 h; series mostly up to 46 µM
# Summary of the method: as §2
# [4] = tested on: MKL-1; experiment: as above; settings: MCC and control cell lines, CellTiter-Glo viability, 72 h; series mostly up to 46 µM
# Summary of the method: as §2
# [5] = tested on: NIH3T3; experiment: Cytotoxic Profiling of Annotated Libraries Using Quantitative High-Throughput Screening (AID 1296008); settings: Five cell lines viability, CellTiter-Glo ATP luminescence, 48-72 h; max response: active compounds read low
# Summary of the method: as §1
# [6] = tested on: HEK293T; experiment: qHTS assay to identify novel small-molecules to repurpose for Merkel cell carcinoma treatment (AID 1296009); settings: MCC and control cell lines, CellTiter-Glo viability, 72 h; at 44.8 µM (top of the series)
# Summary of the method: as §2
# [7] = tested on: MKL-2; experiment: as above; settings: MCC and control cell lines, CellTiter-Glo viability, 72 h; series mostly up to 46 µM
# Summary of the method: as §2
# % is scaled to controls: 0 for no effect and ±100 for the full control effect.
# Also: nearly all actives have a fitted effect of over 60% in size.
smiles,measurement,setting,value
CC(=O)Nc1c(I)c(C(=O)O)c(I)c(N(C)C(C)=O)c1I,max response,[1],3.77%
CN1c2c(nc(N)[nH]c2=O)NCC1CNc1ccc(C(=O)NC(CCC(=O)O)C(=O)O)cc1 (configuration not stated),max response,[1],9%
NC(=O)Oc1ccc(Cc2ccccc2)cc1,max response,[1],11.9%
C=CC[N@@+]12CC[C@@]34c5ccccc5N5/C=C6/[C@H]7C[C@H]8[C@@]9(CC[N@@+]8(CC=C)C/C7=C/CO)c7ccccc7N(/C=C(/[C@@H](C[C@@H]31)/C(=C\CO)C2)[C@H]54)[C@@H]69,max response,[1],19.7%
CNC(=O)C[C@@H](N)C(=O)N[C@@H](C(=O)N[C@@H]1C(=O)N2[C@@H]1SC(C)(C)[C@@H]2C(=O)O)c1ccc(O)cc1,max response,[1],-18.5%
O=P(O)(O)OP(=O)(O)OP(=O)(O)O,max response,[1],-3.72%
CC(O)[C@@H]1NC(=O)[C@H](Cc2ccccc2)NC(=O)[C@H](C(C)O)NC(=O)[C@H](CCCCN)NC(=O)[C@H](Cc2c[nH]c3ccccc23)NC(=O)[C@H](Cc2ccccc2)NC(=O)[C@H](Cc2ccccc2)NC(=O)[C@H](CC(N)=O)NC(=O)[C@H](CCCCN)NC(=O)[C@@H](NC(=O)CNC(=O)[C@H](C)N)CSSC[C@@H](C(=O)O)NC(=O)[C@H](CO)NC1=O (some centres not stated),max response,[1],-3.89%
CCOc1ccc(NC(=S)Nc2ccc(OCC)cc2)cc1,max response,[1],43.1%
COC1[C@@H](O[C@@H]2O[C@H](C)[C@@H](O[C@H]3C[C@@](C)(O)[C@H](OC(=O)CC(C)C)[C@H](C)O3)[C@H](N(C)C)[C@H]2O)[C@@H](CC=O)C[C@@H](C)[C@@H](O)/C=C/C=C/C[C@@H](C)OC(=O)C[C@H]1OC(C)=O (some centres not stated),max response,[1],-19.6%
c1ccc2ccccc2c1,max response,[1],-0.155%
C[Se]CC[C@H](N)C(=O)O,max response,[1],0.415%
N#Cc1ccc2c(c1)N(CCCN1CCC(O)CC1)c1ccccc1S2,max response,[1],1.4%
O=C(O)Cc1nn(Cc2ccc(Br)cc2F)c(=O)c2ccccc12,max response,[1],1.97%
CC1=C(/C=C/C(C)=C/C=C/C(C)=C/C=C/C=C(C)/C=C/C=C(C)/C=C/C2=C(C)C[C@@H](O)CC2(C)C)C(C)(C)C[C@H](O)C1,max response,[1],-5.35%
C=CCN1CCCC1CNC(=O)c1cc(S(N)(=O)=O)cc(OC)c1OC (configuration not stated),max response,[1],5.61%
Oc1ccc(/C=C/c2cc(O)cc(O)c2)cc1,max response,[1],36.2%
same,outcome,[2],inactive
same,outcome,[3],inactive
same,outcome,[4],inactive
CC[C@H]1OC(=O)C[C@@H](O)[C@H](C)[C@@H](O[C@@H]2O[C@H](C)[C@@H](O[C@H]3C[C@@](C)(O)[C@@H](O)[C@H](C)O3)[C@H](N(C)C)[C@H]2O)[C@@H](CC=O)C[C@@H](C)C(=O)/C=C/C(C)=C/[C@@H]1CO[C@@H]1O[C@H](C)[C@@H](O)[C@@H](OC)[C@H]1OC,max response,[1],31.7% and -4.31%
CO,max response,[1],17.7%
CCc1cn([C@H]2C[C@H](O)[C@@H](CO)O2)c(=O)[nH]c1=O,max response,[1],5.47%
C[C@@](Cc1ccc(O)c(O)c1)(NN)C(=O)O,max response,[1],2.59%
CO/N=C(\C(=O)N[C@@H]1C(=O)N2C(C(=O)O)=C(CSc3nnnn3C)CS[C@H]12)c1csc(N)n1,max response,[1],-10.7%
OC/C=C/c1ccccc1,max response,[1],-5.63%
CN[C@@H]1[C@H](O[C@H]2[C@H](O[C@H]3[C@H](O)[C@@H](O)[C@H](N=C(N)N)[C@@H](O)[C@@H]3N=C(N)N)O[C@@H](C)[C@]2(O)C=O)O[C@@H](CO)[C@H](O)[C@H]1O,max response,[1],22.5%
CCCCCCCCCCCCCCCCCC(=O)OC[C@@H](O)[C@H]1OC[C@H](O)[C@H]1O,max response,[1],-10%
COc1cc(S(C)=O)ccc1-c1nc2ncccc2[nH]1 (configuration not stated),max response,[1],26.5%
Cc1c(C)c2c(c(C)c1OC(=O)CCC(=O)O)CC[C@@](C)(CCC[C@H](C)CCC[C@H](C)CCCC(C)C)O2,max response,[1],3.34%
O=C(OCc1ccccc1)c1ccc(O)cc1,max response,[1],2.26%
same,max response,[5],0.27%
same,outcome,[6],inactive
same,outcome,[2],inactive
same,outcome,[3],inactive
same,outcome,[4],inactive
same,outcome,[7],inactive
COC1=C(OC)C(=O)C(C/C=C(\C)CC/C=C(\C)CC/C=C(\C)CC/C=C(\C)CC/C=C(\C)CC/C=C(\C)CC/C=C(\C)CC/C=C(\C)CC/C=C(\C)CCC=C(C)C)=C(C)C1=O,max response,[1],-15.4%
